# Results reported in PubChem BioAssay AID1445 (SRMLSC, 2008).
# Out of some 220,000 compounds screened, about 910 (0.41%) were called active. Many of the other results were omitted from the sample, so actives are more common in it than they were. Results with a measured potency or affinity are listed apart. Unmarked numbers belong to inactive results.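 Rule for the calls: active = primary inhibition above the hit cutoff, then over 50% inhibition at one or more dose response concentrations (cut at about 23% in these data, passing the limit was not always enough); inconclusive = conflicting primary data, or primary hits not chosen for dose response; inactive = low primary inhibition, or under 50% at every dose.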
# Target: Aminopeptidase N (Plasmodium falciparum (isolate 3D7)) (UniProt O96935)
# Sequence (O96935 whole entry, looked up): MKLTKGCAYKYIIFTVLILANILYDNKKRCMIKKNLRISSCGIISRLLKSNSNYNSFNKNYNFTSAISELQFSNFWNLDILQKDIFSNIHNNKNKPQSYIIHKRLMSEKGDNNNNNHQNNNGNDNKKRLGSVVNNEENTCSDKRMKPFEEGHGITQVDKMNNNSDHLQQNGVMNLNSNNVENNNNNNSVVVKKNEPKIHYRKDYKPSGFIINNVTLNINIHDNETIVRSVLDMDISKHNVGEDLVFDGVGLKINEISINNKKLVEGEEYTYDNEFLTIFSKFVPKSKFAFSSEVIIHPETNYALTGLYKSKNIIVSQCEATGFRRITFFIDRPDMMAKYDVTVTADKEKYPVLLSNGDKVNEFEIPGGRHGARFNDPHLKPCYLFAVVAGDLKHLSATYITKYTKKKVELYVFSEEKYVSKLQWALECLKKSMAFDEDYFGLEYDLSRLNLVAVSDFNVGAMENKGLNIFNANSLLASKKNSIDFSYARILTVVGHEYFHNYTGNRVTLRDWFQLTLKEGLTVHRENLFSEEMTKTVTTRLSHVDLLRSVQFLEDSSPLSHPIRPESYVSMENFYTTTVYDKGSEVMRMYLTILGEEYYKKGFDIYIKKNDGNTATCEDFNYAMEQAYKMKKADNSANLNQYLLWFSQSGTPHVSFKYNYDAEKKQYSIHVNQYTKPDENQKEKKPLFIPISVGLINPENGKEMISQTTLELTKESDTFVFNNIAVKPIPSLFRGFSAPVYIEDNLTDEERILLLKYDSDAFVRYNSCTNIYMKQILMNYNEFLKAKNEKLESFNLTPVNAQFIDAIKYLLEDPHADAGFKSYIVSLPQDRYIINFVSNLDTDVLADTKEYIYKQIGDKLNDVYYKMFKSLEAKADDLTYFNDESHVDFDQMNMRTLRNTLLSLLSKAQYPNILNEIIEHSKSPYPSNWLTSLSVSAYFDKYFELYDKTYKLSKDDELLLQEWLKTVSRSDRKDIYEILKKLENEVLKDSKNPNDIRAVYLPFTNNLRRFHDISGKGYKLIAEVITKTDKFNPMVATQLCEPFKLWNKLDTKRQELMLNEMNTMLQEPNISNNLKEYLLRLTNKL
# Test: malaria alanyl aminopeptidase activity blockers – biochemical, fluorogenic H-Leu-NHMec substrate, 1536-well (AID 1445);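 note: plate controls were DMSO full reaction for no effect and no enzyme background for full effect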
# Conditions: recombinant M1AAP, H-Leu-NHMec fluorogenic kinetic assay; at 30 µM, active compounds read high unless noted
row,Structure (SMILES),inhibition
1,COC(=O)c1ccccc1NC(=O)Cn1c(-c2nonc2N)nc2ccccc21,0.73%
2,Cc1nnc(SCC(=O)NCCN2C(=O)CSC2=O)s1,2.17%
3,COc1cc(/C=N\NC(=O)c2sc(N)nc2C)cc(OC)c1OC,8.26%
4,Cc1cc(CN(C)C(=O)CC2C(=O)NCCN2Cc2c(F)cccc2Cl)n[nH]1 (stereo not given),-2.19%
5,COCC(=O)NC1CCCCCC1,2.18%
6,COc1ccc(/C=C(/C#N)C(=O)Nc2ccc(O)cc2)cc1C(=O)O,15.9%
7,CC(C)C(C)(C#N)NC(=O)CSc1nc2scc(-c3ccco3)c2c(=O)n1-c1ccccc1 (stereo not given),24.4% (active)
8,O=S(=O)(NCc1ccccn1)c1cccc2nsnc12,3.36%
9,COc1cc(CCC(=O)OCC(=O)Nc2c(C)cccc2C(C)C)cc(OC)c1OC,-0.28%
10,COC(=O)c1ccc(S(=O)(=O)N2CCCN(Cc3ccccc3)CC2)n1C,-2.02%
11,CCOC(=O)c1c(-c2ccc(-c3ccccc3)cc2)csc1NC(=O)C1C2CCC(O2)C1C(=O)O (stereo not given),3.79%
12,O=C1/C(=C/C=C/c2ccco2)SC(=S)N1c1ccc(O)cc1,15.5%
13,O=C(CSc1nnc(-c2ccccn2)n1Cc1ccccc1)N1CCOCC1,2.23%
14,Cc1[nH]c2ccccc2c1/C=N/NC(=O)CNC(=O)c1cccs1,0.9%
15,O=C(NN1C(=O)/C(=C/c2cccs2)SC1=S)c1ccccc1,7.49%
16,CCS(=O)(=O)N1CCC(C(=O)NCc2cccs2)CC1,10.2%
17,Cc1ccc(CSc2ncccc2C(=O)O)cc1,1.82%
18,CSc1ccc(C2C(C#N)=C(N)Oc3c2ccc(=O)c2c(C)oc(C)c32)cc1 (stereo not given),23.3% (active)
19,CN(C)c1ccc(/C=N/NC(=O)CCCO)cc1,16.7%
20,Clc1ccc(-c2nn3cnnc3s2)c(Cl)c1,0.7%
21,Cc1nc(-c2cccc(NS(=O)(=O)c3ccccc3)c2)cs1,12.7%
22,O=C(CCCN1C(=O)S/C(=C\c2ccccc2)C1=O)NNC(=O)c1ccccc1O,-1.57%
23,COc1cc(/C=C(/C#N)c2ccc(F)cc2)ccc1OCc1ccc(C(=O)O)o1,27.4% (active)
24,CCCn1c(-c2ccc[nH]c2=O)nc2ccccc21,4.86%
25,O=C(Nc1ccccc1[N+](=O)[O-])c1cc2ccccc2nc1Cl,0.38%
26,O=C(O)CCc1ccc(-c2ccccc2)n1NC(=O)c1cccs1,6.72%
27,CSc1nc2c(c(=O)n1-c1ccccc1)SCC2,9.44%
28,COc1cc(NC(=O)c2cccs2)c(OC)cc1NC(=O)CCC(=O)Nc1cccc2ncccc12,16.7%

row,Structure (SMILES),inhibition
1,O=C(N[C@@H](Cc1ccc(O)cc1)C(=O)O)C(c1ccccc1)c1ccccc1,1.32%
2,Cc1cc(C)nc(SCC(=O)Nc2ccc(S(=O)(=O)Nc3ncccn3)cc2)n1,3.26%
3,C/C(=N/NC(=O)c1sc(NS(=O)(=O)c2ccccc2)nc1C)c1ccccc1,18.9%
4,CO/N=C/C(=N\Nc1ccc(OC)cc1)C(=O)c1ccc(OC)cc1,12%
5,CCc1cc2c(CN3CCN(CCO)CC3)cc(=O)oc2cc1O,11.5%
6,Cc1ccc(C)c(CN2CCCN(C(=O)Cn3ncc4c3-c3ccccc3OC4)C2)c1,3.24%
7,CC(C)N(C)C1CCN(C(=O)Nc2ccc(Cl)cc2)CC1,3.02%
8,CS(=O)(=O)N1CCC(C(=O)NCc2ccc3c(c2)OCO3)CC1,21.2%
9,C/C(Cn1cnc([N+](=O)[O-])n1)=N\NC(=O)c1ccccc1,15.8%
10,CC(C)Cn1c2c(c(O)c(C(=O)Nc3ncccc3O)c1=O)CCCC2,16.5%
11,Cc1c(Cl)cccc1NC(=S)NCCc1ccccn1,20.7%
12,N#C/C(=C\c1ccc(-c2cccc(Cl)c2)o1)C(=O)Nc1cccc2cccnc12,-0.58%
13,O=C1CCCN1CCC1CCCCN1Cc1nc(-c2cnccn2)no1 (stereo not given),-4.06%
14,Nc1c(S(=O)(=O)c2ccccc2)c2nc3ccccc3nc2n1Cc1ccco1,21.5%
15,O=C(CCc1ccc(S(=O)(=O)N2CCOCC2)cc1)Nc1ccc(N2CCOCC2)cc1,3.54%
16,CC(C)NC(=O)c1sc2nc(-c3cccs3)cc(-c3cccs3)c2c1N,24.2% (active)
17,COc1ccc(/C=C/C(=O)NC(=S)Nc2ccc(S(N)(=O)=O)cc2)cc1,9.42%
18,NS(=O)(=O)c1ccc(CCNC(=O)CSc2ccc(Cl)cc2)cc1,9.38%
19,CCOc1ccc(N2CC(C(=O)Nc3ccc(S(=O)(=O)Nc4ncccn4)cc3)CC2=O)cc1 (stereo not given),20.6%
20,CC(C(=O)Nc1ccc(N2CCOCC2)cc1)N1C(=O)c2ccccc2C1=O (stereo not given),4.39%
21,C/C(N)=C(/C#N)C(=O)COC(=O)Cc1coc2cc(C)ccc12,4.44%
22,Cn1cnnc1SC1CCCCC1NS(=O)(=O)c1ccccc1 (stereo not given),-1.9%
23,CC(=O)Nc1ccc(S(=O)(=O)Oc2cccc(/C=C3\SC(N)=NC3=O)c2)cc1,-0.74%
24,O=C1Nc2ccccc2S/C1=C/Nc1cccc(Cl)c1,-0.46%
25,CCCCCCC(=O)N/N=C(\C)Cc1ccccc1,-0.14%
26,COc1ccc(CCN=C(N)NS(=O)(=O)c2ccccc2)cc1OC,0.37%
27,O=C(c1ccco1)N1CCN(C(c2ccccc2Cl)c2nnnn2Cc2cccs2)CC1 (stereo not given),1.56%
